Screening results (PubChem)
ERK AVP block = qHTS Assay for Inhibitors of the ERK Signaling Pathway using a Homogeneous Screening Assay | HEK293-V1b, vasopressin-stimulated pERK AlphaScreen | Potency, µM (highest dose often 57.5 µM), actives largely listed as inhibitors | actives 0.99% (n = 72,000); further: nearly all actives have a fitted effect of over 55% in size
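Overnight-seeded V1b-HEK293 cells in 1% FBS got compound, then vasopressin (25 nM final, 5 min, 37C), then lysis buffer. AlphaScreen detection of phospho-ERK; activity normalized to basal and full-stimulation controls.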
CRE Fsk mod = Cell signaling CRE-BLA (Fsk stim) | CHO CRE-bla reporter (cAMP response element driving beta-lactamase), forskolin EC10, beta-lactamase ratio | Potency, µM (top dose mostly 38.2 µM), hits mostly activators | actives 2.5% (n = 71,000); active means well fitted activation curve with a large enough effect in the signal ratio, with a control signal flat, not every such curve was filed as active; inconclusive means small, poorly fitted or top-dose-only effect, or effect the other way, or a change in a side signal; the % refers to the signal ratio
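Using CellSensor CRE-bla CHO cells in Opti-MEM with 0.5% dialyzed FBS, compounds were titrated with EC10 NKH 477 for 3 h at 37 °C. CCF4 ratio (460/530 nm) gave %Activity; AC50 derived.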
HBB splice mod = qHTS Assay for Modulators of Hemoglobin Beta Chain Splicing. Potency, µM (titrated, usually from 46.1 µM), actives largely listed as activators. HBB splicing reporter cell assay, activation; EGFP reporter with mutant IVS2-654 intron; response scale: normalised to 500 nM splice-correcting PNA. actives 0.06% (n = 65,000)
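HeLa cells stably expressing EGFP interrupted by mutant beta-globin intron 2 (IVS2-654), 500/well in 2% FCS. Treated with compound for 2 days at 37C. Splicing correction scored as total well GFP intensity (488 nm excitation, 500-520 nm emission); 500 nM antisense PNA served as control.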
IkB signaling = IkB Signaling. ABC-DLBCL IkBa-CBG/CBR dual luciferase ratio, 4 h; response scale: scaled: untreated 0%, proteasome inhibitor 100%. Potency, µM (top dose mostly 57.1 µM). actives 0.04% (n = 110,000); active means well fitted curve in the direction sought with a large enough effect in the signal ratio, not every such curve was filed as active; inconclusive means small, poorly fitted or top-dose-only effect, or a change in a side signal; the % refers to the signal ratio;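 further: the direction sought is a rising ratio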
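In this assay, an IκBα–CBG68 fusion accumulates when IKK-driven degradation is blocked; native CBR normalizes for cell number. OCI-Ly3 cells were treated 4 h with compound and doxycycline, then green and red light read after Chroma-Glo addition.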
Epigenetic mod = qHTS Assay for Epigenetic Modulators. mouse C127i GFP locus derepression, cytometry, 30 h. Potency, µM (titrated, usually from 46.1 µM). actives 0.09% (n = 68,000)
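Read-out is the number of GFP-positive cells, scored as fluorescent objects 20 to 120 um wide, reflecting derepression of a silenced CMV-GFP reporter in murine C127i cells after 30 h compound exposure at 37 C.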
Large screens that a line does not name were inactive. The full list was thinned out, with hits kept by preference. Unless noted, the call rests on the fitted dose curve; in most records, active means well fitted curve in the direction sought with a large enough effect; inconclusive means small, poorly fitted or top-dose-only effect, or another doubt; inactive means no such curve, though single readings can be large; an effect the other way counts as inactive or inconclusive.

OCCSc1nc(-c2cccnc2)nc2ccccc12	ERK AVP block inconclusive, CRE Fsk mod 6.3µM
O=C(NCc1cccs1)c1ccc(N2CCCCC2)nc1	CRE Fsk mod inconclusive, IkB signaling inconclusive
COc1cc(/C=C\C(=O)N2CCCCC2=O)cc(OC)c1OC	CRE Fsk mod inconclusive, IkB signaling inconclusive (no result: ERK AVP block, HBB splice mod)
CCN1CCN(c2ncnc3c2nnn3Cc2ccccc2)CC1	none (no result: HBB splice mod)
c1ccc(CN2CCN(c3nc4ccccc4n4cnnc34)CC2)cc1	CRE Fsk mod 13µM
Oc1ccccc1Nc1nc(NCC2CCCO2)c2ccccc2n1 (configuration not stated)	IkB signaling inconclusive (no result: HBB splice mod)
COc1cc2c(cc1OC)C(=O)Cc1ccc3c(c1CN(C)CC2)OCO3	CRE Fsk mod inconclusive (no result: HBB splice mod)
Cc1cccc(/N=C/c2c(O)[nH]c3ccccc23)n1	none
COc1ccc(CCn2c(C)cc(C(=O)CSc3nnc(N)s3)c2C)cc1	ERK AVP block 20µM, IkB signaling inconclusive
Cc1ccc(CNC(=O)C2CCN(S(=O)(=O)c3c(C)noc3/C=C/c3ccccc3F)CC2)o1	none (no result: ERK AVP block, CRE Fsk mod, HBB splice mod, Epigenetic mod)
CCCn1c(SCC(=O)Nc2ccc3c(c2)OCO3)nc2c1c(=O)n(C)c(=O)n2C	ERK AVP block inconclusive, CRE Fsk mod 2.5µM
CCCC(=O)Nc1cc(-c2nn(C)c(=O)c3ccccc23)ccc1N1CCCCC1	ERK AVP block inconclusive, CRE Fsk mod 2µM
COc1ccc(-c2nc3cnc(N4CCN(C)CC4)nc3n(C)c2=O)cc1	CRE Fsk mod inconclusive
O=C(Nc1nc(-c2ccccn2)cs1)c1ccc(S(=O)(=O)N2CCCCC2)cc1	ERK AVP block 25µM, IkB signaling inconclusive
Cc1ccc(-c2nn(C)c(=O)c3ccccc23)cc1S(=O)(=O)N1CCCC1	CRE Fsk mod 3.2µM, IkB signaling inconclusive (no result: ERK AVP block, Epigenetic mod)
COc1ccc(Nc2nc(N)nc(C(F)(F)F)n2)c(OC)c1	CRE Fsk mod 13µM
COc1cc2c(cc1OC)-c1cc(OCCN3CCOCC3)nc(=O)n1CC2	ERK AVP block inconclusive, CRE Fsk mod 7.9µM
COc1cc2c(cc1OC)-c1cc(NC3CCCCC3)nc(=O)n1CC2	ERK AVP block inconclusive, CRE Fsk mod 2µM
CCN(C(=O)c1coc(=O)c2ccccc12)c1ccccc1C	none (no result: ERK AVP block, CRE Fsk mod, HBB splice mod, Epigenetic mod)
CN(C)CCCO[C@H]1[C@H]([C@H](O)CO)O[C@H]2OC(C)(C)O[C@@H]21	none
NC(=O)c1sc2nc(N3CCCCC3)c3c(c2c1N)CCCC3	CRE Fsk mod 1.3µM, IkB signaling inconclusive
O=C(C1CCN(S(=O)(=O)c2cccc3cccnc23)CC1)N1CCN(c2ccc(Cl)cc2)CC1	ERK AVP block 7.94µM, IkB signaling inconclusive
CS(=O)(=O)Nc1cccc(-c2ccc3ncnc(NCc4cccs4)c3c2)c1	ERK AVP block 15.8µM, CRE Fsk mod inconclusive
CC1CCN(C(=O)CSc2nc3ccccc3[nH]2)CC1	ERK AVP block inconclusive
CCC(=O)N1CCc2cc(CNS(=O)(=O)c3cc(OC)ccc3OC)ccc21	none (no result: ERK AVP block, CRE Fsk mod, HBB splice mod, Epigenetic mod)
Cc1cccc(C)c1NC(=O)c1cc(S(=O)(=O)N2CCc3ccccc3C2)ccc1F	none (no result: ERK AVP block, CRE Fsk mod, HBB splice mod, Epigenetic mod)
O=c1c(-c2cccs2)nc2cncnc2n1-c1ccccc1	CRE Fsk mod inconclusive
CCOc1ccc(C(=O)Nc2c(C(=O)Nc3ccccc3OC)oc3ccccc23)cc1OCC	none (no result: ERK AVP block, CRE Fsk mod, HBB splice mod, Epigenetic mod)
c1ccc2c(c1)CCN(c1nc3ccccc3n3cnnc13)C2	CRE Fsk mod 0.4µM, IkB signaling inconclusive
CCc1cc2c(nc1CC)CCN(CC/C(C)=N/O[C@@H](C)c1cn([C@H](CO)Cc3ccccc3)nn1)C2	none (no result: CRE Fsk mod, IkB signaling, Epigenetic mod)
COc1cc2c(cc1OC)-c1cc(NCc3ccccn3)nc(=O)n1CC2	ERK AVP block inconclusive, CRE Fsk mod 13µM
CSc1ncnc2nc[nH]c12	CRE Fsk mod 12.6µM (no result: ERK AVP block, Epigenetic mod)
CC(=O)OCC(=O)[C@]1(O)C(C)CC2C3CCC4=CC(=O)C=C[C@@]4(C)[C@]3(F)C(O)C[C@@]21C (some centres not stated)	none (no result: CRE Fsk mod, HBB splice mod, IkB signaling, Epigenetic mod)
COc1ccc(Oc2ncc3nc(-c4cccs4)c(=O)n(CCC#N)c3n2)cc1	CRE Fsk mod inconclusive
CCC(C)NC(=O)c1c(N)n(/N=C/c2ccccn2)c2nc3ccccc3nc12 (configuration not stated)	CRE Fsk mod 2.51µM
COc1ccc(OC)c(NC(=O)CSc2nc3ccccc3c(=O)n2CCNC(C)=O)c1	CRE Fsk mod 10µM
Nc1c(C(=O)NCc2ccc3c(c2)OCO3)c2nc3ccccc3nc2n1CCCN1CCOCC1	CRE Fsk mod 12.6µM, IkB signaling inconclusive
O=C(O)c1ccccc1C(=O)Nc1cc2c(cc1Br)-c1ccccc1C2=O	none
CCOC(=O)c1c(C)[nH]c(C)c1S(=O)(=O)N1CCC(C(=O)Nc2ccc(F)cc2F)CC1	none (no result: ERK AVP block, CRE Fsk mod, HBB splice mod, Epigenetic mod)
C=Cc1ccc(CSc2nc(-c3ccccc3C)nc3c2Cc2c(CO)cnc(C)c2O3)cc1	none (no result: ERK AVP block, CRE Fsk mod, HBB splice mod, Epigenetic mod)
CCC(c1nnnn1Cc1ccccc1)N(Cc1ccco1)Cc1cc2cc(OC)ccc2[nH]c1=O (configuration not stated)	IkB signaling 3.98µM (no result: HBB splice mod)
COc1cc(C(=O)OCCN2CCOCC2)cc(OC)c1OC	CRE Fsk mod inconclusive
O=C(Nc1nc(-c2ccc(Cl)s2)cs1)c1cccs1	ERK AVP block 10µM, IkB signaling inconclusive
COc1ccc(C(=O)NCc2nnc(SCC(=O)Nc3ccccc3)n2-c2ccccc2)cc1	none (no result: ERK AVP block, CRE Fsk mod, HBB splice mod, Epigenetic mod)
COc1ccccc1C(=O)Nc1c2c(nn1-c1cccc(C)c1C)CS(=O)(=O)C2	CRE Fsk mod 1.6µM
CC(C)C(=O)NC(c1ccco1)c1ccc2cccnc2c1O (configuration not stated)	ERK AVP block inconclusive, IkB signaling inconclusive, Epigenetic mod 3.98µM
CC(C)C(C)/C=C/C(C)C1CCC2C3=CCC4CC(=O)CC[C@@]4(C)C3CC[C@]21C (some centres not stated)	none (no result: CRE Fsk mod, HBB splice mod, IkB signaling, Epigenetic mod)
CCOC(=O)c1sc2nc(N3CCOCC3)c3c(c2c1N)CCCC3	CRE Fsk mod inconclusive
COc1cc2c(cc1OC)-c1cc(NC3CC3)nc(=O)n1CC2	ERK AVP block inconclusive, CRE Fsk mod 10µM
COc1ccccc1NC(=O)c1cc2ccc(O)cc2o/c1=N\O	ERK AVP block 32µM, CRE Fsk mod 10µM, IkB signaling inconclusive
COc1cc(C2C3=C(Nc4ncnn42)c2ccccc2CC3)cc(OC)c1OC (configuration not stated)	CRE Fsk mod 0.5µM
CCCSc1nc(=O)c2c(n1C)NC(=O)CC2c1cccc(F)c1F (configuration not stated)	none (no result: ERK AVP block, CRE Fsk mod, HBB splice mod, Epigenetic mod)
CCN(CC)c1nc(Nc2ccc(Cl)cc2)nc(OCC#N)n1	CRE Fsk mod 5.01µM (no result: HBB splice mod)
O=C(C1CCN(S(=O)(=O)c2cccc3cccnc23)CC1)N1CCN(c2ccccn2)CC1	CRE Fsk mod inconclusive
